Measured values from PubChem BioAssay AID2417 (National Center for Advancing Translational Sciences (NCATS), 2010).
Out of some 140,000 compounds screened, about 4,300 (3.1%) were called active. About 21% were inconclusive and are not listed. This is one part of a sample in which actives are shown more often than they occur.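 The calls were made as follows: active = readout at or below -70, meaning at least 70% loss of cells showing the perinucleolar compartment, a nuclear body marking cancer cells; inconclusive = readout between -30 and a set limit; inactive = the rest.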

experiment: High Content Assay for Compounds that inhibit the Assembly of the Perinucleolar Compartment; details: PC3M PTB-GFP, PNC prevalence imaging, 16 h; at 10 µM; hits give low values;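 also: plate controls were DMSO wells for no effect and camptothecin positive control wells for full effect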
In short: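 Read-out is percentage of cells bearing a perinucleolar compartment, from automated 20x imaging of fixed, Hoechst-stained PC3M PTB-GFP cells. Cells were seeded 4 h, then exposed 16 h to compound (23 nl of library stock) in duplicate plates.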

Activity change (PNC), negative = inhibition, inactive:
NS(=O)(=O)c1ccc(CCNC(=S)Nc2ccc(S(N)(=O)=O)cc2)cc1 74.6%
CC(C)Nc1nc(N(c2ccccc2)c2ccccc2)nc(-n2ccnc2)n1 -4.69%
COc1ccc(C(C(=O)NC2CCCCC2)N(C(=O)Cc2c[nH]c3ccccc23)c2ccccc2)cc1OC (stereo not drawn) 32.6%
Cc1cc([N+](=O)[O-])nn1CC(=O)Nc1ccc(Cc2ccncc2)cc1 -5.96%
O=C(Nc1ccccc1)c1ccc2c(c1)OCO2 16.1%
COc1cccc(NC(=O)CN(C)S(=O)(=O)c2ccc(C)cc2)c1 -3.49%
O=C(N/N=C/c1ccccn1)C12CC3CC(CC(C3)C1)C2 -19.1%
C=CCNCCCCOc1ccccc1 -6.05%
CCOC(=O)C1CCN(C(=O)CSc2cc(=O)n(C)c3ccccc23)CC1 0.103%
CNC(=O)/C(C#N)=C/c1c(F)cccc1Cl 52.2%
O=C(NCCCO)/C(=C\C=C\c1ccccc1)NC(=O)c1ccccc1Cl 26.4%
Cn1c(=O)cc(OCCCC(=O)N2CCN(Cc3ccc4c(c3)OCO4)CC2)c2ccccc21 19.5%
CCN(CC)CCn1c(/N=C/c2cc(Br)ccc2O)nc2ccccc21 21.6%
CCC(C)NC(=O)c1ccc(N2CCC3(CC2)OCCO3)c([N+](=O)[O-])c1 (stereo not drawn) 36.6%
COC(=O)Cc1ccc(N(Cc2ccccc2F)S(=O)(=O)c2ccc(Br)cc2)cc1 -15.9%
CC(NC(=O)Nc1ccccc1)c1ccccc1 (stereo not drawn) -11.3%
O=C(Nc1cn(-c2ccccc2)nc1-c1ccccc1)c1ccccc1 22.3%
CCCC(=O)C1CCN(Cc2ccccc2)CC1 -25.7%
COc1cccc(N2C(=O)CC(N3CCN(S(=O)(=O)c4ccccc4)CC3)C2=O)c1 (stereo not drawn) -19.9%
CCOC(=O)c1[nH]c2c(c1-c1ccccc1)C(=O)CC(c1ccc(Cl)cc1)C2 (stereo not drawn) 35.7%
COc1ccc(C)cc1NC(=O)C(Sc1ccccc1)c1ccccc1 (stereo not drawn) -2.98%
CCOC(=O)NN1C(=O)c2ccccc2NC1c1ccccc1O (stereo not drawn) 19.7%
CCOC(=O)CNC(=O)CSc1nnnn1-c1cc(C)ccc1C -8.66%
COCC(C)n1c(C)cc(C(=O)CSc2cc(C)c3ccccc3n2)c1C (stereo not drawn) -11.6%
Cc1ccc(C)c(NC(=O)CCC(=O)NNC(=O)c2cccs2)c1 30.9%
COc1ccccc1-c1nnc(SCC(=O)Nc2cc(C)on2)o1 -4.25%
CCCCOc1ccc(NC(=O)[C@@H]2CCCN2C(=O)C2CCN(S(=O)(=O)c3ccc(C)cc3)CC2)cc1 7.21%
CCOc1ccc(NC(=O)Nc2cc(C)ccc2OC)cc1 -3.12%
COc1ccccc1N1N=C(c2cccs2)CC1c1ccccc1 (stereo not drawn) -19.6%
Cc1cccc(C(=O)OCC(=O)Nc2sc3c(c2C#N)CCC3)c1 5.52%
O=C(/C=C/NCc1ccc(F)cc1)c1ccccc1 -6.98%
O=C(/C=C/c1ccccc1[N+](=O)[O-])NCC1CCCO1 (stereo not drawn) 58.9%
Cc1cc(/C=C2\SC(=Nc3ccc(N4CCOCC4)cc3)N(C)C2=O)c(C)n1-c1cccnc1 -27.8%
Cc1ccc(-n2ccc(=O)c(C(=O)O)n2)cc1 -18.4%
CC(=O)Nc1ccc(S(=O)(=O)N2CCN(c3ccc([N+](=O)[O-])c(NCCN4CCOCC4)c3)CC2)cc1 -13.1%
CC(=O)c1ccc(NC(=O)N[C@@H](Cc2ccccc2)C(=O)O)cc1 64.7%
CCOC(=O)c1ccc(N/C(=N/S(=O)(=O)c2ccccc2)c2ccccc2)cc1 3.77%
CC(O)c1nc2ccccc2n1Cc1ccc([N+](=O)[O-])cc1 (stereo not drawn) 9.78%
Nc1nc(SCC(=O)NN(c2ccccc2)c2ccccc2)n[nH]1 8.76%
CCOC(=O)C1=C(C)NC(C)=C(C(=O)OCC)C1C1=COCCO1 12%
Cc1cccc(C(=O)NCC(=O)OCC(=O)N2CC3(C)CC2CC(C)(C)C3)c1 (stereo not drawn) -3.76%
CC1(C)CC(=O)NC=C(c2ccccc2)C1 20.5%
CCOc1ccccc1Nc1nnc(SCC(=O)Nc2cc(C)on2)s1 1.96%
CCOC(=O)N1CCN(C(=O)COc2ccc(Br)cc2)CC1 -29.5%
O=C(COC(=O)/C=C/c1ccc(S(=O)(=O)N2CCCCCC2)cc1)NCc1ccccc1Cl 0.0752%
O=C(CCN1C(=O)c2ccccc2C1=O)NNC(=O)c1ccc(Cl)cc1Cl 53%
COc1ccc(OCCCON2C(=O)c3ccccc3C2=O)cc1 0.67%
CC(=O)c1c(O)cc2n(c1=O)-c1ccc(Cl)cc1C2(C)C -2.74%
CCC(C)(C)NC(=O)C(c1cccn1C)N(Cc1ccc(C)cc1)C(=O)Cn1nnc2ccccc21 (stereo not drawn) 27.9%
OC(COCC1COc2ccccc2O1)CN1CCN(c2ccc(F)cc2)CC1 (stereo not drawn) -2.15%
CCn1nc(C)c(/C=N/NC(=O)Cc2ccc(Cl)cc2)c1C 49.9%
CN(C)CCNC(=O)/C(=C/c1cccc([N+](=O)[O-])c1)NC(=O)c1ccccc1 -1.37%
Nc1nc(SCC(=O)NCCN2CCOCC2)nc2sc3c(c12)CCC3 3.5%
Cc1csc(=NC(=O)c2ccccc2)n1CCO -9.41%
Cc1ccc(N2C(=O)C(NC(=O)c3c(F)cccc3F)(C(F)(F)F)C3=C2CC(C)(C)CC3=O)cc1 (stereo not drawn) -6.53%
CCCCn1c(SCc2ncc(-c3ccccc3)o2)nc2cc(S(N)(=O)=O)ccc21 27%
O=C(Oc1ccccc1Cl)c1ccc(N2CCOCC2)c([N+](=O)[O-])c1 20.3%
Cc1ccccc1Nc1nc(N)nc(CSc2ccccc2)n1 -3.06%
CC1(C)C(C=C(Cl)Cl)C1C(=O)N(Cc1ccc(Cl)cc1)C1CCS(=O)(=O)C1 (stereo not drawn) 32.1%
CC(=O)CCC(=O)c1ccc2ccccc2c1 36.3%
CONc1nc2nonc2nc1NOC 47%
CCOC(=O)C1=C(C)N=c2s/c(=C\C(=O)OC)c(=O)n2C1c1ccc(OC)cc1 (stereo not drawn) 0.912%
CO/N=C(\N)c1ccc([N+](=O)[O-])cc1 28.8%
O=C(Cc1ccccc1)NNS(=O)(=O)c1ccc([N+](=O)[O-])cc1 3.03%
O=C(NC(=S)NC1CCSC1=O)c1ccccc1F (stereo not drawn) 12.8%
CCOc1ccc(C(=O)Nc2nccs2)cc1[N+](=O)[O-] 8%
CCc1nnc(NC(=O)CCN(c2ccc(C)cc2)S(=O)(=O)c2ccccc2)s1 2.13%
COc1ccc(OC)c(NC(=O)Cn2c(=O)oc3ccccc32)c1 0.891%
C[N+]1(CC(O)COc2ccccc2)CCN(C(=O)c2ccc([N+](=O)[O-])cc2)CC1 (stereo not drawn) 13%
COC(=O)C1=C(Nc2ccc(OC)cc2)C=C(C)C(C(=O)OC)C1c1ccc(C)cc1 (stereo not drawn) -17.7%
CCOC(=O)COc1ccc([N+](=O)[O-])cc1 14.3%
C/C(=N\NC(=O)c1ccc(NS(=O)(=O)c2cccs2)cc1)c1ccc2ccccc2c1 3.73%
Clc1cccc(CN2COc3c(cc(Cl)c4cccnc34)C2)c1 -27.1%
O=C1NC(c2ccccc2)=NC1(Nc1ccccn1)C(F)(F)F (stereo not drawn) 23.3%
CCOc1ccccc1N1CCN(C(=S)Nc2ccc(S(N)(=O)=O)cc2)CC1 -28.8%
CCCSC(=S)NC1CCS(=O)(=O)C1 (stereo not drawn) -6.42%

Activity change (PNC), negative = inhibition, active:
O=C(CSCc1ccc(Cl)cc1)N1CCN(Cc2ccc3c(c2)OCO3)CC1 -86.5%
Cc1ccc(CCC(=O)Nc2ncc(Cc3cc(Cl)ccc3Cl)s2)o1 -88.9%
CCn1c(=N)n(CC(=O)c2cccc(OC)c2)c2ccccc21 -117%
CCOC(=O)CNC(=O)/C=C/c1c(Cl)cccc1Cl -123%
COc1ccc(C2=NOC(C(=O)NCc3ccco3)C2)cc1OC (stereo not drawn) -87%
COC(=O)C1=C(Nc2ccc(C)cc2)C=C(C)C(C(=O)OC)C1c1ccc(F)cc1 (stereo not drawn) -100%
CCOc1ccc2[nH]c(=O)c(CN(Cc3nnnn3CCc3ccccc3)CC3CCCO3)cc2c1 (stereo not drawn) -100%
COc1ccccc1NC1=NC(c2ccc(Cl)cc2)N=C(N)N1 (stereo not drawn) -92.7%
NC(=O)c1sc2nc3c(c(-c4ccccc4)c2c1N)CCC3 -100%
Cn1c(=O)n(C)c2cc(C(=O)Nc3ccc4c(c3)OCO4)ccc21 -87%
Cc1noc(COc2ccccc2OCc2onc(C)c2Cl)c1Cl -100%
CC(NC(=O)COC(=O)C1CCN(S(=O)(=O)c2ccccc2C(F)(F)F)CC1)c1ccccc1 (stereo not drawn) -108%
Cc1ccc(SC(=O)COc2ccc(C)c(C)c2)cc1 -106%
COCCNC(=O)C(c1ccc(C)o1)N(Cc1ccccc1)C(=O)Cn1nnc2ccccc21 (stereo not drawn) -83.4%
Cn1c(=O)[nH]c(=O)c2c1nc(NCCCn1ccnc1)n2Cc1cccc(Br)c1 -100%
C=C(C)CNC(=S)/N=c1\scc(C)n1CC -100%
Cc1c(Cl)c([N+](=O)[O-])nn1CCCC(=O)NC(C)c1ccccc1 (stereo not drawn) -83.2%
